Screening results as filed in PubChem.
Calb FLC = C. albicans growth inhibition with fluconazole, primary screen, CaCi-2 strain, Alamar Blue fluorescence; C. albicans CaCi-2 (fluconazole-resistant clinical isolate) + fluconazole, 48 h; growth inhibition, % (test concentration not listed); 300,000 tested, 0.57% active; AID 1979, 2009;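 active = growth inhibition above about 58% in most replicates, limit read from the data, passing the limit was not always enough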;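 note: all wells also contain fluconazole at 8 µg/ml as a sub-toxic cotreatment; 0% = median of DMSO wells and 100% = median of geldanamycin control wells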
CSC inhib = cancer stem cell viability inhibitors, primary screen, luminescence. cancer stem cell-like cells viability. inhibition, % at 7.5 µM. 300,000 tested, 1.1% active. AID 2717, 2010; in the data active = inhibition above about 75%; tested in HMLE shEcad cells
Beta apoptosis = inhibitors of cytokine-induced beta cell apoptosis, primary screen, luminescence | INS-1E cytokine-induced death, ATP luminescence, 48 h; percent of positive-control rescue, neutral wells zero | 300,000 tested, 0.8% active | protection from apoptosis, % (no concentration beside the values);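 active = Every replicate reaches about 75%, or at least half do and their mean reaches it too, limit read from the data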;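 note: 0% = cytokine-treated negative control wells and 100% = positive control rescue; higher means more ATP so stronger rescue from cytokine killing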
PP5 inh = PP5 phosphatase inhibitors, primary screen, biochemical, fluorescence | Serine/threonine-protein phosphatase 5 (Homo sapiens), P53041 | purified PP5c, OMFP substrate fluorescence | inhibition, % at 6.7 µM | 320,000 tested, 0.18% active | AID 1987, 2009;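 active = inhibition above the campaign's mean inhibition across all tested compounds plus 3 SD, cut at about 9.5% in these data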;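 note: 0% = DMSO only and 100% = 100 µM cantharidin control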
Target sequence (P53041 whole entry, looked up): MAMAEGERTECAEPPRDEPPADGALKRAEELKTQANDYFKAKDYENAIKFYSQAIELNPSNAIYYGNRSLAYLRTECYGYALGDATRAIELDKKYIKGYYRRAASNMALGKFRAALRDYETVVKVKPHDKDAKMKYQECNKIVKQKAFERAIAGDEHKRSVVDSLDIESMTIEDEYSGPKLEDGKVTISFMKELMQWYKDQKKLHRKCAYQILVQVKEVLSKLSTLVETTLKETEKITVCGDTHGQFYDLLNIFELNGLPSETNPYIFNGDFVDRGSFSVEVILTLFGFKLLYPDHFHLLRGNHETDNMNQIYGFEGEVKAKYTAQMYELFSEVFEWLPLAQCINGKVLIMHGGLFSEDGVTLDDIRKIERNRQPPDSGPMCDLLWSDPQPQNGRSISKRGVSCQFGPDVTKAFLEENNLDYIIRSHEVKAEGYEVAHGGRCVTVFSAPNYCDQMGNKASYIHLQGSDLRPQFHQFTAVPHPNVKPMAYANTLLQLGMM
PP1 inh = PP1-alpha phosphatase inhibitors, primary screen, counter-screen for PP5 inhibitor project, biochemical, fluorescence, OMFP substrate, single point. Serine/threonine-protein phosphatase PP1-alpha catalytic subunit (Homo sapiens), P62136. purified PP1alpha. inhibition, % at 6.7 µM. 320,000 tested, 0.9% active;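 active = inhibition above the mean inhibition of all tested compounds plus 3 SD, computed separately for each screening campaign, cut at about 15% in these data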
Mdm2-MdmX inh = inhibitors of human Mdm2-MdmX association, primary screen, cell-based, luminescence, split luciferase, SaOS-2, uHTS. AID 485346, 2010. 330,000 tested, 3% active. inhibition, % at 8 µM. SaOS-2 split-luciferase Mdm2/MdmX complementation;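 active = inhibition of at least 50% at 8 µM in the primary screen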
* hit, by the source's call; ? = inconclusive; . = no result shown. A selection: hits, their analogues and other compounds. The true share with any hit is near 4.9%.

SMILES	Calb FLC	CSC inhib	Beta apoptosis	PP5 inh	PP1 inh	Mdm2-MdmX inh
O=[N+]([O-])c1cccc(/C=N/n2cnnc2)c1	-4	-1	82*	1	2	28
Cc1cc2nc(/N=C(\N)NC(=O)N3c4ccccc4Sc4ccccc43)nc(C)c2cc1C	.	3	2	-1	-2	.
O=C(O)c1cccc2c(-c3ccccc3)c(-c3ccccc3)[nH]c12	30	41	-5	2	15*	3
CN1/C(=C\C=C2/SC(=S)NC2=O)C(C)(C)c2ccccc21	1	43	99*	0	2	22
CCCCn1c(=S)[nH]c2cc(S(=O)(=O)N3CCOCC3)ccc21	.	-24	3	.	.	-7
COc1cccc(CNn2cnnc2)c1OCc1ccc(F)cc1	6	.	-3	2	3	3
COc1ccccc1NC(=O)CSc1nnc(C2CCCCC2)n1-c1ccccc1	-3	82*	-6	3	-7	31
O=C(CN1C(=O)S/C(=C\c2ccccc2F)C1=O)NC1C=CS(=O)(=O)C1 (configuration not stated)	2	15	-6	0	0	37
Cc1[nH][nH]c(=O)c1C(c1c(C)[nH][nH]c1=O)c1cn(Cc2cccc3ccccc23)c2ccccc12	.	.	-12	3	16*	38
Cc1cccc(N2CCN(C(=O)c3ccc4c(c3)OCCO4)CC2)c1C	2	0	-10	0	0	9
O=Cc1cc(N=Nc2ccccc2Cl)ccc1O	86*	-4	-6	-2	-1	0
Cc1ccc2nsnc2c1NC(=O)CCc1ccccc1	-26	0	6	-1	4	-10
C=CCn1c(SCC(=O)c2[nH]c(C)c(C(=O)OCC)c2C)nc2scc(-c3ccc(OC)c(OC)c3)c2c1=O	2	93*	95*	-1	1	.
Cc1cc(-c2csc(NC(=O)C3=COCCO3)n2)c(C)n1C	3	-9	4	-2	13	23
N#Cc1cc2nc(O)c(O)nc2cc1[N+](=O)[O-]	.	-11	-2	1	-1	-3
CCCCC(=O)NC(c1ccc([N+](=O)[O-])cc1)c1c(O)ccc2ccccc12 (configuration not stated)	18	65	33	6	4	47
Fc1cc(NCc2ccccc2)nc(NCc2ccccc2)n1	6	3	-12	1	1	20
CC1CCCN(S(=O)(=O)c2ccc(C(=O)Nc3nnc(-c4ccco4)o3)cc2)C1 (configuration not stated)	6	30	0	4	17*	44
C=CCC[C@H](Cc1ccc(F)cc1)C(=O)OC[C@@H](Cc1c[nH]c2ccccc12)NC(=O)[C@@H](CC=C)CC(=O)N[C@@H](CO)Cc1ccccc1	.	15	13	.	.	45
CC(=O)N1CCN(c2ccccc2NC(=O)COc2ccccc2C)CC1	?	-12	0	-1	-5	-3
CCOC(=O)/C(=C\c1ccc(Cl)cc1)c1nc2sc(C)c(C)c2c(=O)[nH]1	30	118*	-26	2	-1	38
O=C(c1cc(COc2cccc(C(F)(F)F)c2)on1)N1CCC(c2ccncc2)CC1	?	31	111*	6	6	26
CC(C)NC(=O)COC(=O)c1cccc(NS(=O)(=O)/C=C/c2ccccc2)c1	103*	-13	-4	-1	3	0
CC(=O)Nc1ccc(OCC(O)CN2CCN(c3ccc(C)c(Cl)c3)CC2)cc1 (configuration not stated)	0	120*	12	1	-2	0
CC1CCCCC1NCC(=O)NCc1ccc(F)cc1 (configuration not stated)	-21	-8	-2	-1	-2	-5
SMILES	Calb FLC	CSC inhib	Beta apoptosis	PP5 inh	PP1 inh	Mdm2-MdmX inh
COc1ccc(/C=N/NC(=O)c2ccc(CSc3nc(C)cc(C)n3)cc2)cc1O	-12	25	0	7	6	5
COc1ccc(Br)cc1C(=O)NC(=S)Nc1c(C)n(C)n(-c2ccccc2)c1=O	0	-3	5	0	-3	12
Cc1ccc(C2=NN=C(NC(=O)CSc3nnc4c5ccccc5n(C)c4n3)SC2)cc1	0	8	3	1	22*	22
Cc1c(C)n(CCc2ccccc2)c2ncnc(NCCCN(C)C)c12	-4	76*	3	-2	-3	22
Cc1ccc(-c2nnc(Nc3ccccc3)c3ccccc23)cc1S(=O)(=O)NCC1CCCO1 (configuration not stated)	61*	-9	12	2	1	36
Cc1c(C(=O)N2CC3(CC(c4cccc(NC(=O)CC(c5ccccc5)c5ccccc5)c4)=NO3)C[C@@H]2C(N)=O)cc([N+](=O)[O-])cc1[N+](=O)[O-] (some centres not stated)	0	14	-5	4	16*	23
Clc1ccc(-n2ncc3c(NCc4ccco4)ncnc32)cc1	?	49	.	5	6	-78
COc1ccc(C2C(C#N)=C3NC(=O)c4c(sc5c4CCCCC5)N3C3=C2C(=O)CC(C)(C)C3)cc1 (configuration not stated)	3	23	.	1	16*	2
CCN(CC)CCCn1c2c(c(SCC(=O)Nc3nc(C)cs3)nc1=O)CCC2	0	11	-4	-2	-3	0
Cc1ccc(-c2nc3sc(C#N)c(N)n3c(=O)c2C#N)cc1	111*	10	3	-5	4	9
Cc1ccccc1Nc1nc(N)nc(CSc2nnnn2-c2ccccc2)n1	-3	-6	.	2	-4	11
O=C1C2CC=C(Cl)CC2C(=O)N1CCC[n+]1cccc2ccccc21 (configuration not stated)	11	7	1	2	-1	10
O=c1[nH]c(Nc2ccc3c(c2)OCCO3)nnc1Cc1ccccc1	120*	-1	.	2	-2	-3
COc1ccc(N2CCN(S(=O)(=O)c3ccc(-c4cnc(C5CC5)o4)cc3)CC2)cc1	24	-12	10	5	11	40
FC(F)(F)c1cc(CCN2C(=S)NC[C@@H]2CC2CCCCC2)cc(C(F)(F)F)c1	-4	97*	7	1	2	15
Cc1nn(CC(=O)NCCCc2ccccc2)c(C)c1[N+](=O)[O-]	87*	-8	1	-1	0	19
